Data reported in PubChem BioAssay AID940 (Emory University Molecular Libraries Screening Center, 2007).
“And” between values parts separate entries of the source, which are not always exact repeats. Identical values can stand only once. The whole screen tested about 260,000 compounds, of which about 2,200 (0.85%) were called active.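 How the source made its calls: active means compounds whose cAMP rise, as percent of the full-agonist control response, exceeds 60; inactive means the rest.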 Shown is part of a subset that was picked to be rich in actives. Where a structure was tested more than once in an assay, its records may differ in their call.

Each compound was assayed against Prostaglandin E2 receptor EP2 subtype (Homo sapiens) (UniProt P43116) (assay: modulation of human EP2 prostaglandin signaling – cell-based, HTRF cAMP, PGE2 stimulation, primary screen (AID 940;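 further: rat C6 glioma line stably carrying human EP2 under a CMV promoter; the protocol text gives 20 µM as final concentration; 100% = response of wells given 1 µM PGE2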)). Settings: EP2-expressing cells, cAMP HTRF FRET, PGE2 co-stimulation; at 25 µM; stronger effect = higher value.
Chain of Prostaglandin E2 receptor EP2 subtype (Homo sapiens) (P43116 whole entry, looked up): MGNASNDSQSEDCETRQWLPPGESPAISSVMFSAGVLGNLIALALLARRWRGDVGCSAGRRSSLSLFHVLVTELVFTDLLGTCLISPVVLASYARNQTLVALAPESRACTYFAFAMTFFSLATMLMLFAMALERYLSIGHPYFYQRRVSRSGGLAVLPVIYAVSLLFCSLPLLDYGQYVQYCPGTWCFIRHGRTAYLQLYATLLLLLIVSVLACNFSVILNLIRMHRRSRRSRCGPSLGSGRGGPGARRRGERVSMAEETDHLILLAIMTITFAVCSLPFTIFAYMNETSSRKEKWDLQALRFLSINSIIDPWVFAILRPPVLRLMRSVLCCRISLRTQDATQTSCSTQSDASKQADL

induction, active:
Cc1cccc2cc(CN(Cc3cccs3)C(c3nnnn3C3CCCC3)C(C)C)c(=O)[nH]c12 (configuration not stated) 63.3% and 74.3%, CCNc1nc(C)c([N+](=O)[O-])c(C)c1C#N 68.9%, Cc1ccccc1-c1n[nH]c(=S)n1/N=C/c1ccc(-c2ccccc2Br)o1 77%, CC(C)(C)c1cc(P(=O)(c2ccccc2)c2ccccc2)ccc1O 66.9%, O=c1c2ccccc2nc2n1C1(CCCCC1)Cc1ccccc1-2 68.8%, Cc1nc2ccccc2c(-c2ccccc2)c1C(=O)c1ccccc1 94.7%, CCCc1nc(SCC(=O)OCC)c2c(C)c(C)sc2n1 74%, COc1ccc(C)c(Cn2c(-c3nonc3N)nc3ccccc32)c1 69%, COc1cccc(-c2cnc(OC(C)(C)C)nc2OC(C)(C)C)c1 62%, Cc1ccc(-n2c(SCC(=O)Nc3ccc4c(c3)OCO4)nnc2-c2ccoc2C)cc1 64.9%

induction, inactive:
O=C(CSc1nc(-c2ccco2)cc(C(F)(F)F)n1)Nc1ccc(Cl)cc1Cl -110%, COc1ccc(N2CCN(C(c3ccccc3)c3nnnn3Cc3cccs3)CC2)cc1 (configuration not stated) 21.1%, COc1ccc2cc(C)c3nn(CC(=O)N4CCC(C)CC4)c(=O)n3c2c1 -70.2%, CNc1ncnc2c1ncn2[C@@H]1O[C@H](CO)[C@H](O)C1O (some centres not stated) 15.2%, O=C(N/N=C/c1ccc(OCc2ccccc2)cc1)c1ccc(O)cc1 -46.8%, COc1cc(C2C(C#N)=C(N)Oc3c2c(C)nn3-c2ccccc2)ccc1OCC#N (configuration not stated) -22.9%, COc1cc(OC)c(NC(=O)c2ccc(Br)o2)cc1Cl -17.9%, CCOC(=O)C1=C(CNC2CCCCC2)NC(=O)NC1c1cc(C)ccc1C (configuration not stated) 34.3%, O=C(NCc1ccco1)c1cc2sccc2n1Cc1ccc(F)cc1 41.1%, COc1cc(CN2CCN(C(=O)c3cc(OC)c(OC)c(OC)c3)CC2)cc(OC)c1O -32.7%, Clc1ccc(C=Nc2ccc3c(c2)Cc2ccccc2-3)c(Cl)c1 6.77%, CCCn1cnc2sc(C)c(-c3ccc(Cl)cc3)c2c1=O 36.5%, Cc1ccc(NC(=O)CSc2nnnn2-c2ccc3c(c2)OCO3)cc1 -41.6%, CCn1c(SCC(=O)Nc2cccc3ccccc23)nc2c1c(=O)n(C)c(=O)n2C -26.4%, c1ccc(C(c2ccccc2)N2CCN(Cc3nnnn3C3CCCCC3)CC2)cc1 56.5%, CCOC(=O)c1sc2nc(C)nc(SCC(N)=O)c2c1C 9.11%, CCOc1ccc(/C=N/NC(=O)C(C)Sc2ccccn2)cc1OCC (configuration not stated) 13.9%, COc1ccc(OC)c(CC(=O)N2CCC(c3ccc4c(c3)OCO4)CC2)c1 -2.54%, Cc1ccc(NC(=S)N(Cc2ccco2)C(C)c2cccs2)cc1 (configuration not stated) 44.2%, COc1cccc(CN2CCN(C(=O)c3ccccn3)[C@@H](C)C2)c1 -14.5%, Cc1ccc(OCCCn2c(=O)oc3ccccc32)cc1 -12.8%, COC(=O)Cn1cnc2sc(C(=O)OC)c(C)c2c1=O -5.66%, c1csc(-c2cn3c(n2)SCC3)c1 -16.2%, CC1(C)C2CCC1(C)C(OC(=O)CCn1ccnc1)C2 (configuration not stated) -7.75%, O=C(Nc1ccccc1F)c1ccccc1-c1ccccc1 33.6%, COCCn1c(=O)n(CC(=O)N2CCN(c3ccccc3F)CC2)c2cccnc21 0.09%, O=c1oc2ccccc2cc1-c1csc(Nc2cccc(O)c2)n1 -123%, Cc1cc(C)c2cc(C(c3nnnn3C(C)(C)C)N3CCCc4ccccc43)c(=O)[nH]c2c1 (configuration not stated) 26.2%, COc1ccccc1NC(=S)N(Cc1cc2c(C)cc(C)cc2[nH]c1=O)C1CCCC1 3.07%, COc1cccc(/C(O)=C2/C(=O)C(=O)N(CCN(C)C)C2c2ccco2)c1 (configuration not stated) 2.05%, COc1nc(C)c(CC(=O)Nc2ccc3[nH]c4c(c3c2)CCCC4)c(OC)n1 -85%, CCn1c(Cc2ccccc2)nnc1SCc1nc2ccccc2c(=O)[nH]1 2.09%, CCOC(=O)c1sc2nc(C)[nH]c(=O)c2c1C 15.6%, COc1ccc2c(c1)C(C)=CC(C)(C)N2C(=O)Nc1ccccc1 43%, Cc1c(CN(C)C(=O)CSc2nc(-c3cccs3)cc(C(F)(F)F)n2)cnn1C 9.94%, CCOC(=O)N1CCN(CC(=O)Nc2cc(C)nn2-c2nc3ccccc3s2)CC1 32.4%, O=C(CN1C(=O)C2CCCN2S(=O)(=O)c2ccccc21)NCCc1ccccc1 (configuration not stated) -13.3%, NC(=O)COc1ccc(NC(=O)c2ccccc2-c2ccccc2)cc1 -20.6%, CCOc1ccc(-c2nc(-c3cc4ccccc4[nH]c3=O)no2)cc1 -8.73%, Cc1cccc(C(=O)Nc2ccccc2N2CCN(c3ccc(F)cc3)CC2)c1 49.9%, CC1Cc2ccccc2N1C(=O)c1cc2sccc2n1Cc1ccccc1 (configuration not stated) 54.1%, CCOC(=O)CNC(=O)CSc1nnnn1-c1cc(C)ccc1C -4.73%, COc1ccc(Cc2n[nH]c(=S)n2C)cc1 25.4%, CCn1c(COc2ccc(Br)cc2)nnc1SCC(=O)NCc1ccccc1 19.8%, COc1ccc(C)cc1N(CC(=O)NC1CCCC1)C(=O)c1snc(C(N)=O)c1N -63.9%, O=C(CS(=O)(=O)c1cn(Cc2cccc(F)c2)c2ccccc12)N1CCCCC1 -10.4%

induction, 57.4% (inactive) and 67% (active):
CC1CCN(c2nc3c(c(=O)[nH]c(=O)n3C)n2CCCc2ccccc2)CC1
